Screening results from PubChem.
In the library only some 6.3% were active in any assay of this set; here they are far more common.
S2 tox: reduces viability in counter-screen for ATXN expression inhibitors; 400,000 compounds, 0.49% hits; Potency, µM (top dose mostly 56.7 µM), hits mostly cytotoxic; S2 cells (HEK-293 line with an ATXN2-luciferase reporter) viability, CellTiter-Fluor protease fluorescence, 24 h; further: nearly all actives have a fitted effect of over 40% in size
HepG2 tox: kills HepG2 cells in TGF-b inhibitor counter-screen. HepG2 CAGA-GFP viability, ATP luminescence, 18 h. Potency, µM (series often up to 46.1 µM), for inactives: at the highest dose activity change, negative = cytotoxicity, usual class: cytotoxic. 410,000 compounds, 0.76% hits. AID 588856
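HepG2 CAGA-GFP cells (1000/well, DMEM with 1% FBS) received compound, then TGF-beta at 500 pg/mL final, and were incubated 18 hours at 37 degrees C. Viability was read by CellTiter-Glo luminescence. Media-only wells were set as complete cell-killing and DMSO as no toxicity.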
TGFb SMAD3 inh: TGF-b pathway inhibition. HepG2 CAGA-GFP TGF-b/SMAD3 reporter, GFP fluorescence, 18 h; TGF-beta stimulated, 500 pg/mL final. Potency, µM (highest dose often 46.1 µM), for the others: top-dose activity, negative = inhibition, usual class: inhibitors. 410,000 compounds, 1.2% hits. AID 588855; further: on the % scale 0 is the no-effect control and ±100 the full control effect; nearly all actives have a fitted effect of over 65% in size
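HEPG2 CAGA-GFP, 1000 cells/well; 2 h settle, 37 C; cpd via pin tool; TGF-b 500 pg/mL final; 18 h, 37 C; GFP imaging ex488/em500-530; %Activity normalised to -TGF-b and +DMSO controls; CRC fit, curve class.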
RORgamma inh: inhibitors of mouse ROR gamma transcriptional activity | P51450 | 310,000 compounds, 5.4% hits | Drosophila S2 Gal4-RORgamma UAS-luciferase reporter, 20 h | AID 2551 | Potency, µM (titrated, usually from 53.6 µM), for the others: top-dose activity change, negative = inhibition, most hits filed as inhibitors; further: on the % scale 0 is the no-effect control and ±100 the full control effect; nearly all actives have a fitted effect of over 60% in size
Target sequence (P51450 whole entry, looked up, the tested form may be a part): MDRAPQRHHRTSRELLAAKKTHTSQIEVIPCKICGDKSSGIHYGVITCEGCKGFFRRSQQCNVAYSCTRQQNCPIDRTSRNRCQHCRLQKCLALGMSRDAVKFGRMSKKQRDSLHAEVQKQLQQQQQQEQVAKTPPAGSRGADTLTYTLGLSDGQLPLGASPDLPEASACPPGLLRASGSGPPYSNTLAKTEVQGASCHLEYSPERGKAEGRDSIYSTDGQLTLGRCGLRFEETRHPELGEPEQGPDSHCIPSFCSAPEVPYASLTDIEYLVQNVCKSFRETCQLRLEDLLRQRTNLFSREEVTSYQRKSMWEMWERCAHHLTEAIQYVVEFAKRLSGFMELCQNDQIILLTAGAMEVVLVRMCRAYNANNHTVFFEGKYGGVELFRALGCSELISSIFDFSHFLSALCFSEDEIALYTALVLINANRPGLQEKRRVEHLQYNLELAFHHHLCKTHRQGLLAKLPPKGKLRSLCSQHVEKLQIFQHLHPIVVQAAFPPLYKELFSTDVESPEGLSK
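Read-out: Photinus luciferase luminescence; inhibitors lower reporter signal. Insect Schneider cells with Gal4-ROR gamma fusion under metallothionein promoter, UAS reporter; 700 uM final copper sulfate induction, 20 hr, ambient temperature.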
VP16 counter: Gal4-VP16 reporter inhibition counter-screen; Drosophila S2 Gal4-VP16 UAS-luciferase, luminescence, 20 h; Potency, µM (highest dose often 53.6 µM), for inactives: at the top dose activity, negative = inhibition, hits mostly inhibitors; 310,000 compounds, 3.5% hits; AID 2546;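 further: Gal4-VP16 expression switched on by copper sulfate through the metallothionein promoter; on the % scale 0 is the no-effect control and ±100 the full control effect; nearly all actives have a fitted effect of over 50% in size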
ATXN2 expr inh: ATXN2 expression inhibition | HEK-293 ATXN2-luciferase reporter, luminescence, 24 h | Potency, µM (series often up to 57 µM), without a hit: at the highest dose activity change, negative = inhibition, usual class: inhibitors | 360,000 compounds, 0.72% hits; further: on the % scale 0 is the no-effect control and ±100 the full control effect; nearly all actives have a fitted effect of over 55% in size
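qHTS (up to 57 uM final) was run with 24 h compound exposure of reporter cells at 37 °C. Each well was multiplexed: SteadyGlo luminescence measured ATXN2-luciferase expression after a fluorogenic Gly-Phe-AFC viability readout (25 uM final).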
* hit, by the source's call; i = inactive; ? = inconclusive; / = no result given; [ ] = another dose, or the depositor's remark. The call rests on the fitted dose curve; in most records, active means well fitted curve in the direction sought with a large enough effect; inconclusive means small, poorly fitted or top-dose-only effect, or another doubt; inactive means no such curve, though single readings can be large; an effect the other way counts as inactive or inconclusive. Potency means the concentration at half of the fitted maximal effect.

SMILES	S2 tox	HepG2 tox	TGFb SMAD3 inh	RORgamma inh	VP16 counter	ATXN2 expr inh
Cc1nc2cnc(N(C)C)nc2n(Cc2ccc(F)cc2)c1=O	/	/	/	-15%	-14%	/
CCCCC[C@H](O)/C=C/[C@H]1OC(=O)C[C@H](O)[C@@H]1C/C=C\CCCC(=O)O	/	/	/	-29%	-4%	/
CN(C)c1ccc(CNC(=O)C2CCN(C(=O)c3ccc(-n4ccc5ccccc54)s3)CC2)cc1	/	-39%	?	/	/	/
O=C(Nc1nnc([C@H]2C[C@H](O)[C@@H](CO)O2)s1)Nc1ccc(F)cc1F	i	2%	7%	/	/	12%
CCn1cc(C2=NC(c3ccccc3)CO2)c2ccccc21 (stereo not drawn)	i	-1%	-5%	10µM*	-9%	7%
COc1ccc(CNC(=O)C2CCCN(S(=O)(=O)N(C)c3ccc(F)cc3)C2)cc1OC (stereo not drawn)	/	-27%	?	/	/	/
COc1ccc(C(C(=O)NC2CCCCC2)N(C(=O)CCl)c2ccc(Cl)cc2)cc1 (stereo not drawn)	3.2µM*	-63%	-28%	?	?	3.5µM*
COCc1ccc(-c2c(-c3ccsc3)sc3ccccc23)cc1	i	-20%	-1%	/	/	1%
COc1cc(/C=N/O)ccc1OCc1ccc(Cl)cc1	/	/	/	1.1µM*	?	/
COC(=O)c1ccc(NC(=O)C(C)N2Cc3ccccc3C2=O)cc1 (stereo not drawn)	/	-9%	3%	/	/	/
Cc1cnc(CNc2ncncc2-c2c(C)noc2C)cn1	/	/	/	14%	0%	/
COCCCN(C(=S)Nc1cc(C)cc(C)c1)C(C)c1ccncc1 (stereo not drawn)	i	-5%	-17%	13µM*	?	1%
Cc1[nH]n2c(=O)cc(-c3ccc([N+](=O)[O-])cc3)nc2c1-c1ccccc1	?	-56%	?	/	/	20µM*
COc1cc(/C=C2\OC(=O)c3c(OC)cccc32)ccc1O	i	2%	-3%	-4%	-5%	59%
CCNC(=S)Nc1ccc2cn[nH]c2c1	i	-4%	10%	-2%	-9%	-20%
Cc1nc(CS(=O)(=O)c2ccc(Cl)cc2)cc(N2CCOCC2)n1	?	2%	-12%	-6%	1%	1%
CC(C)C(=O)OCC(=O)[C@@]12OC(C3CCCCC3)O[C@@H]1CC1C3CCC4=CC(=O)C=C[C@]4(C)C3[C@@H](O)C[C@@]12C (stereo partly drawn)	/	/	/	?	0%	/
CCn1c(SC(C)C(=O)Nc2ccc(C)cc2)nnc1-c1ccccc1 (stereo not drawn)	/	-60%	-6%	/	/	/
O=C(NNC1=NS(=O)(=O)c2ccccc21)c1ccccc1Cl	i	5%	-3%	-19%	-15%	2%[11.3 µM]
CC(C)Oc1ccc(C(=O)CCN2CCCCC2)cc1	i	-33%	-18%	10µM*	6.3µM*	?
Cc1cc(C)c(Cn2cnc(-c3ccc([N+](=O)[O-])cc3)c2)c(C)c1	i	-32%	?	44%	-23%	-25%
S=c1[nH]nc(COc2ccccc2)n1C1CCCCC1	i	-5%	5%	1.8µM*	4µM*	6%
CCN(CC)S(=O)(=O)c1ccc(N2CCN(C)CC2)c(NC(=O)Nc2ccc(C)cc2)c1	i	-74%	?	?	?	-12%
COc1ccc(N(C)S(=O)(=O)c2cccc(C(=O)NC3=NCCS3)c2)cc1	i	0%	16%	6.3µM*	?	-4%
CC(C)(C)NC(=O)C(=O)NNC(=O)c1cccc(Br)c1	i	0%	12%	?	?	32%
SMILES	S2 tox	HepG2 tox	TGFb SMAD3 inh	RORgamma inh	VP16 counter	ATXN2 expr inh
Cc1sc2ncnc(Sc3nnnn3-c3ccc(Cl)cc3)c2c1C	?	-18%	-19%	4µM*	7.1µM*	?
CC(C)Cc1ccc(C(C)C(=O)OCC(=O)c2c[nH]c3ccccc23)cc1 (stereo not drawn)	?	-79%	?	?	18µM*	-24%
CC(C)=CCC/C(C)=C/C=N/NC(=O)c1ccc([N+](=O)[O-])cc1	?	-36%	-17%	3.5µM*	2.8µM*	?
COCc1cc(=O)n2[nH]cc(-c3ccccc3)c2n1	i	-9%	-12%	13µM*	10µM*	11%
CC(C)(C)c1ccc(-c2noc(C(=O)NN)n2)cc1	i	3%	18%	10µM*	-28%	-22%
CSc1ccccc1NC(=O)CN(C)CC(=O)Nc1ccccc1C(F)(F)F	i	5%	15%	8.9µM*	3%[10 µM]	-12%
COc1ccc2[nH]cc(CCNc3ncncc3-c3ccc(N(C)C)cc3)c2c1	/	/	/	9%	-1%	/
CCCCC/C(C=O)=C\c1ccccc1	i	/	/	/	/	12%
CSCCC(N)C(=O)O (stereo not drawn)	/	/	/	1%	-2%	/
Cc1cccc(-c2cc3c(nn2)-c2ccccc2C3=O)c1	i	-32%	-3%	-15%	?	-1%
CCCc1cc(=O)n2[nH]c(C)c(-c3ccccc3OC)c2n1	i	-8%	1%	/	/	/
CCCCCCN1C[C@H](n2cc(-c3ccc(F)cc3)nn2)[C@@H](O)C[C@@H]1c1ccc(C)cc1	/	11µM*	?	/	/	?
CCNC(=S)NC(=NCc1cccnc1)Nc1nc(C)cc(C)n1	i	2%	12%	11µM*	?	/
O=C(/C=C/c1ccccc1Cl)c1cccnc1	i	11µM*	?	?	?	5%
Nc1ccc(Nc2nc3ccccc3[nH]2)cc1	i	-5%	-1%	15%	-22%	12%
COc1cc([N+](=O)[O-])ccc1NC(=O)N1CCN(c2cc(-c3noc(C)n3)ccc2C)CC1	i	-10%	-12%	/	/	1%
CCC1(C)Cc2c(sc3nc(SC)[nH]c(=S)c23)CO1 (stereo not drawn)	?	-7%	-5%	?	6.3µM*	6%
Oc1c(Br)cc(Br)cc1/C=N/n1c(-c2ccccc2)n[nH]c1=S	i	-17%	?	?	?	/
CCn1c(-c2cccc(Cl)c2)n[nH]c1=S	i	6%	-9%	6.3µM*	11µM*	-8%
COc1cc2ncnc(Nc3cccc(Cl)c3)c2cc1OC	/	-38%	?	29%	-12%	-14%
COC(=O)c1ccc(CN2[C@@H]3C[C@@H](O)CC[C@@H]3C[C@H]2C(=O)OC)cc1	/	/	/	-13%	-9%	/
O=C(N/N=C/c1ccc(-c2cccc([N+](=O)[O-])c2)o1)[C@H]1C[C@@H]1c1ccccc1	i	11%	-6%	21%	1%	-4%
C=C1C(=O)OC2C=C(C)CCC=C(C)CCC12 (stereo not drawn)	/	/	/	?	?	-4%
COc1cc(C(=O)Oc2ccccc2/C=N/NC(=O)c2ccc(Cl)cc2)cc(OC)c1OC	?	6%	7.1µM*	6.3µM*	11µM*	0%
